Bcl-xL primary = blocks human Bcl-xL binding to Bim BH3 peptide. AID 2129. GST-Bcl-xL / FITC-Bim BH3 peptide fluorescence polarization. 320,000 compounds, 0.7% hits. inhibition, % at 10.9 µM;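 active = inhibition above the mean of all tested compounds plus 3 SD, cutoff set per campaign, cut at about 30% in these data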;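 note: 0% = DMSO wells and 100% = unlabeled Bim-BH3 peptide competitor; inhibitors lower millipolarization by displacing the labeled peptide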
Keap1 Nrf2 FP = Keap1-Nrf2 (human) interaction inhibition. Q14145. Keap1 Kelch-Nrf2 peptide fluorescence polarization, 1536-well. inhibition, % at 9.4 µM. 340,000 compounds, 0.15% hits. AID 504523; in the data active = inhibition above about 12%; inconclusive = no clear call, values can overlap the other calls; inactive = below about 7.3%;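 note: human Keap1 Kelch domain with fluorescein labeled Nrf2 9mer peptide probe; 0% = neutral control wells and 100% = peptide positive control; higher means more block of Keap1 binding to Nrf2 peptide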
Target sequence (Q14145 whole entry, looked up, the tested form may be a part): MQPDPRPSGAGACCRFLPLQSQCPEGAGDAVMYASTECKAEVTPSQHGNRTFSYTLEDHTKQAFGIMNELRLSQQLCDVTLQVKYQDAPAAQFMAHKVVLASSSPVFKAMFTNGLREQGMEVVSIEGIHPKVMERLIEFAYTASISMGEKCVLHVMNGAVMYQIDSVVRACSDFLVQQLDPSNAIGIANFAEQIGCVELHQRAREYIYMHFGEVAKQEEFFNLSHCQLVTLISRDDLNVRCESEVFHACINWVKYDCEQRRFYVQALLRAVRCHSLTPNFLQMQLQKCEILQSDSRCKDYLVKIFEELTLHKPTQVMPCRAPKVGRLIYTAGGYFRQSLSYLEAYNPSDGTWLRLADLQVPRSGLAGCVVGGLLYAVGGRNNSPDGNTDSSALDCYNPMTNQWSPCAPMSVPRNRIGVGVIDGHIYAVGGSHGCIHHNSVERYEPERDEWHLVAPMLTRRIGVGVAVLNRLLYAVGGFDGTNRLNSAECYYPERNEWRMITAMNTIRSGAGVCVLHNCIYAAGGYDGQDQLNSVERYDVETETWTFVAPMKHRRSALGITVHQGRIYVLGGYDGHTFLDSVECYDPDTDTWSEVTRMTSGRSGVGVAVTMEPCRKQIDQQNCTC
GLD-1 TGE inh = GLD-1-TGE RNA interaction inhibition (C. elegans); inhibition, % at 5.96 µM; Q17339; purified GLD-1 + fluorescein TGE RNA, fluorescence polarization; AID 2280; 320,000 compounds, 0.44% hits;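 active = percent inhibition above a per-plate cutoff, the plate mean of test compounds plus 3 SD, cut at about 30% in these data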;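 note: 0% = DMSO wells with GLD-1 and probe and 100% = wells lacking GLD-1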
LANA DNA inh = KSHV C-LANA DNA binding inhibition. 340,000 compounds, 0.078% hits. inhibition, % at 9 µM. MBP-C-LANA/FAM-LBS DNA binding, fluorescence polarization;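 active = highest replicate inhibition at or above 60% at 9 µM, even if other replicates fall short; inactive = all replicates below 60% inhibition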;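 note: 0% = neutral control wells and 100% = 4 µM acridine orange control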
E coli Lon inh = inhibits E. coli Lon protease; 360,000 compounds, 0.42% hits; purified E. coli Lon protease, fluorescence polarization; P0A9M0; AID 602123; inhibition, % at 7.94 µM; in the data active = inhibition above about 13%, passing the limit was not always enough;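 note: 0% = enzyme with probe and DMSO and 100% = no enzyme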
MEX-5 binding = C. elegans MEX-5 TCR-2 RNA binding activity; Q9XUB2; activity score (negative = inhibition of binding), % at 10 µM; MEX-5/FITC-TCR2 RNA binding, fluorescence polarization; hits give low values; 300,000 compounds, 0.38% hits; AID 1832;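 active = inhibition past about -25% in most replicates, and total fluorescence under double the plate's negative control median, limit read from the data; inconclusive = replicates evenly split on the limit, or fluorescence at least double controls; inactive = too little inhibition in most replicates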;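 note: 0% = DMSO and -100% = 5 µM competing unlabeled TCR2 RNA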
* = called active by the depositor; ? = inconclusive; . = not tested or not shown; + = active, no number. Hits are enriched below; roughly 1.2% of the tested compounds scored in any of these assays.

SMILES | Bcl-xL primary | Keap1 Nrf2 FP | GLD-1 TGE inh | LANA DNA inh | E coli Lon inh | MEX-5 binding
c1ccc(CC2CCN(C3=Nc4cccc5cccc3c45)CC2)cc1 | 6 | 2 | 4 | 15 | -23 | -12
Cc1ccc(-c2oc3ccccc3c(=O)c2O)cc1 | -3 | -5 | 10 | 1 | -3 | 2
C=CCN1C(=O)/C(=C2/Sc3ccccc3N2CC)SC1=S | 11 | -4 | -3 | 3 | 0 | -30*
COc1ccc(Cl)cc1NC(=O)CN(C)C(=O)c1cn2ccccc2n1 | 5 | 0 | -2 | -2 | -14 | .
COc1cc([N+](=O)[O-])ccc1NC(=S)Nn1cnnc1 | 36* | -4 | 1 | -1 | -7 | -2
CC1CN(C2CC(C)(C)NC(C)(C)C2)CCC1=O (stereo not given) | 7 | 3 | 1 | 3 | -6 | -48*
COc1ccc(O)c(C(=O)C2c3ccccc3C(=O)N2c2ccc(C)cc2)c1 (stereo not given) | 31* | -5 | 17 | 1 | -2 | 2
NC(=S)N/N=C/c1ncc(C(F)(F)F)cc1Cl | 146* | 0 | 101* | 0 | 17 | -2
Cc1ccc(/C=C2/Sc3ccc(C(=O)N4CCN(C)CC4)cc3NC2=O)cc1 | 37* | 2 | 17 | 0 | 10 | -12
CCCCN1C(=O)/C(=C/C=C2\Oc3ccccc3N2CC)SC1=S | . | -8 | . | 1 | -467 | -28*
NC(=O)c1sc2nnc(-c3ccccc3)c(-c3ccccc3)c2c1N | 2 | -6 | -5 | 17 | -22 | -53*
CCN(CC(=O)Nc1c(F)cccc1F)C(=O)c1ccc(OCc2c(C)noc2C)cc1 | -2 | -2 | 3 | 2 | -10 | .
O=C(Cc1ccccc1[N+](=O)[O-])OCC(=O)N1CCN(c2ccccc2)CC1 | -1 | -5 | 1 | -1 | 4 | 0
CSCCC(NC(=O)c1ccco1)C(=O)N1CCC(C(N)=O)CC1 (stereo not given) | -1 | -1 | -1 | -2 | -1 | 0
C[C@H]1CN([C@@H](C)CO)S(=O)(=O)c2ccc(Br)cc2O[C@@H]1CN(C)S(=O)(=O)c1ccccc1F | . | . | . | . | -11 | .
CCOC(=O)c1cc2c(=O)n3ccccc3nc2n(CCOC)c1=NC(=O)c1ccncc1 | 6 | -3 | 3 | -1 | 1 | -1
Cc1cc(-c2ccco2)c(C#N)c2nc3ccccc3n12 | 85* | -5 | -14 | 0 | 4 | -20
O=C(OCCN1C(=O)c2cccc3c(N4CCOCC4)ccc(c23)C1=O)c1ccccc1Cl | 25 | 55* | 19 | 48 | -192 | ?
CCOC(=O)Cc1csc(SCC(=O)N(CC(C)C)c2c(N)n(Cc3ccccc3)c(=O)[nH]c2=O)n1 | 3 | -3 | 1 | 0 | -14 | 0
COc1ccc(C(C)(O)c2nc(-c3cccc(C(F)(F)F)c3)cs2)cc1 (stereo not given) | . | . | . | . | 0 | .
COc1cc(OC)cc(-c2noc([C@H]3C[C@H](O)[C@@H](CO)O3)n2)c1 | . | . | . | . | 0 | .
S=c1[nH]c2ccccc2n2c(=S)[nH]nc12 | 15 | 3 | 2 | -1 | -34 | -42*
S=C(Nc1ccc2nc(-c3ccccn3)c(-c3ccccn3)nc2c1)N1CCCCC1 | . | -3 | . | 7 | 14 | .
C=C(CCC(=O)c1ccccc1)C(=O)c1ccccc1 | 85* | -8 | 14 | -1 | 1 | 0
N#CCC(N)=C(C#N)C#N | 21 | -1 | 15 | 6 | -2 | -38*
SMILES | Bcl-xL primary | Keap1 Nrf2 FP | GLD-1 TGE inh | LANA DNA inh | E coli Lon inh | MEX-5 binding
Cc1ccc2[nH]c3c(c2c1)CN(C(=O)CN(C)CC1OCCO1)CC3 | 58* | 4 | 53* | 9 | 9 | -7
CCN(CC)c1ccc2cc(-c3nc4ccccc4[nH]3)c(=O)oc2c1 | 81* | -16 | 42* | 21 | -193 | ?
O=C1CCCC2=C1C(c1ccc(O)c(O)c1)c1c(ccc3ncccc13)N2 (stereo not given) | 36* | 1 | 1 | 0 | 9 | -9
CCN(CC)c1ccc2cc(-c3nc(-c4ccc(OC)cc4)cs3)c(=O)oc2c1 | 107* | . | 67* | . | . | .
COc1ccc(C(=O)c2sc3nc(C)cc(-c4cccs4)c3c2N)cc1OC | 6 | 5 | 5 | 26 | -200 | -53*
O=C(CNC(=O)c1ccccc1)Oc1cccc(Cl)c1 | 8 | . | -3 | . | -5 | 1
COc1ccc(NC(=O)CSc2nnnn2-c2ccccc2OC)c(OC)c1 | 2 | 2 | -6 | -1 | -14 | 1
COc1ccc(CCNC(=O)c2cc(S(=O)(=O)N3CCOCC3)ccc2F)cc1 | -3 | -2 | 6 | 0 | -5 | .
COc1cccc(C2=CC(c3ccc(OC)c(OC)c3OC)n3nnnc3N2)c1 (stereo not given) | 1 | 1 | 8 | -1 | 1 | 0
CC(=O)c1sc2nc(-c3cccs3)ccc2c1N | -1 | -1 | -2 | 1 | -8 | -10
COC(CNC(=O)C1CCN(S(=O)(=O)c2ccc3nc4c(c(C(=O)O)c3c2)CC(C)CC4)CC1)OC (stereo not given) | 31* | -2 | 5 | 12 | 8 | -5
Cn1c(=O)c2[nH]c(N=NNc3ccccc3F)nc2n(C)c1=O | 10 | 0 | 2 | 0 | -1 | -34*
CC1(C)CC(NC(=S)Nc2ccc(S(N)(=O)=O)cc2)CC(C)(C)N1 | 0 | -5 | -7 | -1 | 4 | 1
c1ccc(CSc2nnc(-c3cccs3)o2)cc1 | 6 | -1 | 4 | 1 | -4 | -1
COc1ccc(N(C)S(=O)(=O)c2cccc(C(=O)OCC(=O)Nc3cc(C)ccc3OC)c2)cc1 | . | . | . | . | -5 | .
O=C1/C(=C\c2cc([N+](=O)[O-])ccc2O)SC(=S)N1Cc1ccc(Cl)cc1 | 76* | -29 | 47* | -6 | -236 | ?
CN(CC(=O)N1CCc2[nH]c3ccc(F)cc3c2C1)CC1OCCO1 | 10 | . | 4 | . | . | -6
COc1ccc(N2CCN(C(=S)Nc3ccccc3OC)CC2)cc1 | 6 | 1 | -5 | 1 | -5 | 2
Cc1ccc(/C=C/C(=O)O)cc1S(=O)(=O)N1CCc2ccccc2C1 | 0 | -1 | 0 | 1 | 3 | 2
C=CCOC(=O)C(=O)/C=C/c1coc2ccccc2c1=O | 52* | 0 | 63* | 4 | -11 | 5
Cc1ccc(-n2ncc3c(NNC(=O)Cc4ccccc4)ncnc32)cc1 | 2 | 1 | 10 | -1 | 0 | -2
CC(C)Oc1ccc(CN2CCCC(CO)(Cc3ccccc3)C2)cc1CO (stereo not given) | -4 | -2 | 5 | 2 | -3 | 3
Cc1cc2cc(CNC(=O)c3cc4ccccc4o3)ccc2n1C | 31* | . | 39* | . | . | -2

Assay outcomes: PubChem BioAssay, several laboratories
